Experimental data from the supplement of paper PMC12067093, “Discovery and optimisation of a covalent ligand for TRIM25 and its application to targeted protein ubiquitination” (Chemical Science, 2025).
About 21,000 targets were measured; listed, in parts, are those with the largest changes and a random draw of the rest.

Compound: Cc1cc(ccc1-c1ccccc1)C(=O)N1CCCN(CC1)C(=O)CCl [compound 10]
Experiment: probe-labelled cysteine peptide fold change vs DMSO (competition) (log2 fold change); higher = less target engagement (more negative = stronger competition)
Conditions: 10 µM; THP-1; incubation time: 4 h
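Note: competitive profiling in live THP-1 cells: cysteine peptides tagged with an iodoacetamide desthiobiotin (IA-DTB) probe, intensity after compound treatment relative to DMSO-treated cells.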

First: GALNT7_Q86SF2_545_GFETAYCIDSMGK (UniProt Q86SF2)
Second: GOLGA4_Q13439_1085_ILLFGCEK (UniProt Q13439)
The “probe-labelled cysteine peptide fold change” value of the first is higher: -0.0613 for the first, -0.11 for the second.

Going from “GPX1_P07203_78_GLVVLGFPCNQFGHQENAKNEEILNSLK (UniProt P07203)” to “FYCO1_Q9BQS8_293_LTCLVAELQK (UniProt Q9BQS8)”, the “probe-labelled cysteine peptide fold change” value rises from -0.208 to 0.0275.

First: FHOD1_Q9Y613_43_APTCSLDGALPLGAQIPAVHR (UniProt Q9Y613)
Second: HDHD3_Q9BSH5_109_DFSHPCTWQVLDGAEDTLR (UniProt Q9BSH5)
The “probe-labelled cysteine peptide fold change” value of the first is higher: -0.105 for the first, -0.47 for the second.

Compared with “HINT3_Q9NQE9_66+73_QDPGTELLHCENEDLICFK (UniProt Q9NQE9)”, “GOLGA2_Q08379_984_ERPGLGSNPCIPFFYR (UniProt Q08379)” is higher in “probe-labelled cysteine peptide fold change” value: -0.386 for the first, -0.149 for the second.

Compared with “HGS_O14964_212_VCEPCYEQLNR (UniProt O14964)”, “GPATCH1_Q9BRR8_485_AQLSPAAAAGHCSWNMALGGGTATLK (UniProt Q9BRR8)” is lower in “probe-labelled cysteine peptide fold change” value: 0.0236 for the first, -0.0776 for the second.

First: HLA-C_P04222_345+364_GGSCSQAASSNSAQGSDESLIACKA (UniProt P04222)
Second: FOS_P01100_204_EKLEFILAAHRPACK (UniProt P01100)
The “probe-labelled cysteine peptide fold change” value of the first is lower: -0.638 for the first, 0.0955 for the second.

Going from “GABPA_Q06546_69_LQCSLDAHEICLQDIQLDPER (UniProt Q06546)” to “HK3_P52790_840_AAQLCGAGVAAVVEK (UniProt P52790)”, the “probe-labelled cysteine peptide fold change” value falls from 0.331 to 0.169.

First: GPD1L_Q8N335_216_NIVAVGAGFCDGLR (UniProt Q8N335)
Second: GSDMD_P57764_38_RVVQELDHGGEFIPVTSLQSSTGFQPYCLVVR (UniProt P57764)
The “probe-labelled cysteine peptide fold change” value of the first is lower: -0.0284 for the first, 0.275 for the second.

First: HAUS2_Q9NVX0_89_CHTLQSMNNHLEAVLK (UniProt Q9NVX0)
Second: GTF3C5_Q9Y5Q8_75_DPYCHPVCANR (UniProt Q9Y5Q8)
The “probe-labelled cysteine peptide fold change” value of the first is lower: 0.0751 for the first, 0.121 for the second.

First: HDAC5_Q9UQL6_982_CFGHLTR (UniProt Q9UQL6)
Second: HDAC10_Q969S8_23_LLWDDPECEIERPER (UniProt Q969S8)
The “probe-labelled cysteine peptide fold change” value of the first is higher: 0.138 for the first, -0.294 for the second.

Going from “HK3_P52790_190_CSGVEGQDVVQLLR (UniProt P52790)” to “HELZ_P42694_101_AVLCCMQLK (UniProt P42694)”, the “probe-labelled cysteine peptide fold change” value falls from 0.199 to -0.198.

Going from “FKBP8_Q14318_274_CLNNLAASQLK (UniProt Q14318)” to “GPAA1_O43292_266_GGLLCTLQGK (UniProt O43292)”, the “probe-labelled cysteine peptide fold change” value falls from 0.0653 to -0.168.

Going from “GNB1_P62873_148+149_ELAGHTGYLSCCR (UniProt P62873)” to “GFPT1_Q06210_264_VDSTTCLFPVEEK (UniProt Q06210)”, the “probe-labelled cysteine peptide fold change” value rises from -0.185 to -0.0167.

Compared with “GSPT1_P15170_464_TAGTICLETFK (UniProt P15170)”, “FLAD1_Q8NFF5_338_LTLDSEEEGPLEECLAYLTAR (UniProt Q8NFF5)” is lower in “probe-labelled cysteine peptide fold change” value: 0.00954 for the first, -0.0485 for the second.
